Shown are actives, neighbours in structure and some others; about 9.4% of the full set was active somewhere.
IMPase cell inh – cell-permeable inhibitors of inositol monophosphatase (IMPase). P97697. CHO-M1 cells, IP1 accumulation, HTRF TR-FRET ratio. 120,000 tested, under 10 active. inhibition (IP1 accumulation), % at 46.1 µM; active = well fitted curve in the direction sought with a large enough effect in the signal ratio, not every such curve was filed as active; inconclusive = small, poorly fitted or top-dose-only effect, or a change in a side signal; inactive = no such curve, though single readings can be large or run the other way; the % refers to the signal ratio;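 note: cells stimulated with carbachol in lithium chloride buffer; plate controls were DMSO basal wells for no effect and reference inhibitor wells for full effect; higher means more IMPase inhibition seen as more IP1 and lower FRET ratio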
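CHO-M1 cells (CHO stably expressing M1 receptor), compound up to 46 uM final, stimulated with carbachol (50 uM as added) in buffer with 50mM LiCl, pH 7.4, 30 min at 37C. Cytosolic IP1 read by TR-FRET; AC50 from Hill fits.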
HttQ103 aggreg – reduces HttQ103-GFP aggregates in PC12 cells | actives 1.1% (n = 220,000) | AID 1688 | Potency, µM (top dose mostly 46.1 µM), for the others: top-dose activity change, negative = inhibition, actives largely listed as inhibitors | PC12 HttQ103-GFP aggregates, Acumen cytometry, 40 h; note: potency is the fitted concentration of half-maximal effect; % is set by controls: 0 for no effect and ±100 for the full control effect; nearly all actives have a fitted effect of over 60% in size
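Ecdysone-promoter PC12 model expressing HTT exon 1 Q103 fused to GFP, induced by tebufenozide at 100 nM final. Compounds titrated; aggregates sized 1–25 µm scored on a 488 nm laser cytometer.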
HPGD block – blocks human HPGD enzyme activity. P15428. Potency, µM, without a hit: top-dose activity change, negative = inhibition, actives largely listed as inhibitors. purified HPGD, NADH fluorescence kinetic, PGE2 substrate. actives 4.3% (n = 150,000); active = well fitted inhibition curve with a large enough effect, not every such curve was filed as active; inconclusive = small, poorly fitted or top-dose-only effect, or another doubt; inactive = no such curve, though single readings can be large or run the other way; note: potency is the fitted concentration of half-maximal effect; % is set by controls: 0 for no effect and ±100 for the full control effect
Target sequence (P15428 whole entry, looked up): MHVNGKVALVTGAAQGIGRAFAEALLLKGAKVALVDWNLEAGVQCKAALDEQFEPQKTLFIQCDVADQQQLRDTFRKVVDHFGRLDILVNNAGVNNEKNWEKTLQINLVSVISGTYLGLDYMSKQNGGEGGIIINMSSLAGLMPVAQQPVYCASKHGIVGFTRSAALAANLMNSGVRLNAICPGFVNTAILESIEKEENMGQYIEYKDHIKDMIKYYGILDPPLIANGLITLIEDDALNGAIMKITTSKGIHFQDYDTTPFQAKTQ
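20 nM HPGD preincubated 15 min at room temperature with compound in 50 mM Tris-HCl pH 8, 0.01% Tween 20. Started with 1 mM NAD+ and 30 uM prostaglandin E2; NADH fluorescence (360/450 nm) read 5 times over 30-s intervals, last minus first.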
HTT ATP protect – cytoprotection in Huntington HTT-Q103 PC12 cell model; PC12 HTT-Q103 induced, cytoprotection, ATP luminescence, 40 h; Potency, µM (doses to about 56.4 µM), for the others: cytoprotection (ATP increase), usual class: activators; actives 0.14% (n = 230,000); AID 1471; note: potency is the fitted concentration of half-maximal effect; % of control where 0% means no effect; nearly all actives have a fitted effect of over 45% in size
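Readout: ATPlite luminescence (ATP level). Model: stable PC12, inducible Htt exon1 Q103-GFP. Inducer: tebufenozide, 100 nM final. Compounds: dose series. No G418 in medium.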
IMPase Li cell – IMPase inhibition in cells with lithium potentiation; actives 0.35% (n = 210,000); AID 1457; CHO-M1 cells, IP1 TR-FRET (IP-One), carbachol + lithium; Potency, µM (top dose mostly 59.4 µM), for the others: at the top dose activity, negative = IMPase inhibition, actives largely listed as inhibitors;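 note: IP1 builds up when IMPase is blocked and the TR-FRET signal falls; potency is the fitted concentration of half-maximal effect; plate controls were basal vehicle for no effect and high inhibitor control for full effect; nearly all actives have a fitted effect of over 50% in size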
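IP1 accumulation measured by competitive TR-FRET in lysed CHO-M1 cells after 30 min compound exposure at 37C, with a small lithium addition to potentiate weak responses. Hill-equation AC50 from ratio and donor-channel data.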
ALDH1A1 block – blocks purified human ALDH1A1 activity | P00352 | Purified ALDH1A1, NADH fluorescence, propionaldehyde substrate | Potency, µM (top dose mostly 75.3 µM), for inactives: at the highest dose activity, negative = inhibition, most hits filed as inhibitors | actives 7.3% (n = 220,000) | AID 1030; active = well fitted inhibition curve with a large enough effect, not every such curve was filed as active; inconclusive = small, poorly fitted or top-dose-only effect, or another doubt; inactive = no such curve, though single readings can be large or run the other way;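 note: potency is the fitted concentration of half-maximal effect; plate controls were no enzyme wells and a reference inhibitor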
Target sequence (P00352 whole entry, looked up): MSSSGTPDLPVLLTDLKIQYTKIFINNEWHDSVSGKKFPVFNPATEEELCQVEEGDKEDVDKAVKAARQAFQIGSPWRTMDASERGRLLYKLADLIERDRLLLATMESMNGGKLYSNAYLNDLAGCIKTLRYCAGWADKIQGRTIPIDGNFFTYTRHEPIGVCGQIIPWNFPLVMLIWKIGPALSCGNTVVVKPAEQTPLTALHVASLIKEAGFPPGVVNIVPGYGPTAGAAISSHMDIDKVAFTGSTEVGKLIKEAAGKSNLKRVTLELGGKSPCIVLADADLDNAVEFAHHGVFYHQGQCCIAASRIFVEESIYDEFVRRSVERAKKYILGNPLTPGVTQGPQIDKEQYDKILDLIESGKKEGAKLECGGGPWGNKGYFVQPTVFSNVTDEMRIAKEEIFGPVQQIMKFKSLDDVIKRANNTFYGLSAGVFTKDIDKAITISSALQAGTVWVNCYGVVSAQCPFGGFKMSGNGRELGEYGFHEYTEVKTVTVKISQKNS
* marks the source's active call; other numbers are inactive results; ? = inconclusive; · = no result shown; [ ] = dose if it differs, or a comment. Unless noted, calls come from the whole dose curve; as a rule, active = well fitted curve in the direction sought with a large enough effect; inconclusive = small, poorly fitted or top-dose-only effect, or another doubt; inactive = no such curve, though single readings can be large; an effect the other way counts as inactive or inconclusive.

SMILES	IMPase cell inh	HttQ103 aggreg	HPGD block	HTT ATP protect	IMPase Li cell	ALDH1A1 block
Cc1ccc(-c2ccc(CCC(=O)O)n2-c2cccc(C)c2C)cc1	3	·	·	·	·	·
O=C(c1ccco1)N1CCN(C(=O)c2cc(-c3ccccc3)nc3ccccc23)CC1	-3	3%	-13%	-27%	2%[38.3 µM]	-1%
CC(c1ccccc1)C1C(C#N)=C(N)SC(N)=C1C#N (stereo not drawn)	12	-5%	·	-5%	·	20µM*
Cc1ccc(C(=O)n2c(=S)nc3ccccn32)cc1	-7	19%	32µM*	-77%[10 µM]	-12%[38.3 µM]	22µM*
CSc1oc(-c2ccco2)nc1S(=O)(=O)c1ccc(Br)cc1	2	-23%	?	-1%	21%[38.3 µM]	?
Cc1ccc(CN(CC(=O)NC2CCCC2)C(=O)CSc2nnc(COc3ccccc3)o2)cc1	3	-2%	28µM*	-21%[10 µM]	8%	?
CCOc1ccc(C(=O)Nc2ccccc2NC(C)=O)cc1OCC	·	13%	·	·	5%	0%
Cc1ccc(-c2nc3nc(C)cc(N4CCN(c5cccc(C)c5C)CC4)n3n2)cc1	-4	·	·	·	·	·
Cc1ccc(NC(=O)c2ccc(N(Cc3ccccc3)S(C)(=O)=O)cc2)cc1	0	·	·	·	·	·
S=c1[nH]nc(-c2cc(-c3ccccc3)n[nH]2)n1/N=C/c1cccc(Cl)c1	·	-9%[9.22 µM]	·	-4%[10 µM]	·	14%
CCc1ccc(C(=O)CC2(O)C(=O)N(CN3CCOCC3)c3ccccc32)cc1 (stereo not drawn)	1	9%	-5%	-20%[0.074 µM]	-3%[38.3 µM]	0%
CCNC(=O)/C(=C/c1cccc([N+](=O)[O-])c1)NC(=O)c1ccc(C)cc1	·	22%[9.22 µM]	·	12%	10%	-4%
COc1ccc(S(=O)(=O)Nc2ccccc2C)cc1C(=O)N1CCOCC1	·	8%[9.22 µM]	·	-16%[10 µM]	23%	10µM*
Cn1c(=O)[nH]c(=O)c2c1nc(CN1CCN(c3cccc(Cl)c3)CC1)n2CCc1ccccc1	11	1%	-1%	-7%	19%[38.3 µM]	14µM*
CC(Oc1ccccc1)C(=O)Nc1cccc(NC(=O)c2ccco2)c1 (stereo not drawn)	·	9%[9.22 µM]	·	34%[10 µM]	·	·
S=c1[nH]nc(-c2ccccc2Cl)n1CC1CCCO1 (stereo not drawn)	-4	23%	-27%	8%	27%[38.3 µM]	14µM*
O=c1c(CCc2ccccc2)nc2cnc(N3CCOCC3)nc2n1CCc1ccccc1	·	·	·	-10%	1%	?
COC(=O)c1ccc2c(=O)n(CC3CCCO3)c(SCC(=O)Nc3ccccc3Cl)nc2c1 (stereo not drawn)	-9	12%	-9%	10%[10 µM]	-5%[38.3 µM]	16%
Cc1cc(C(F)(F)F)n(-c2nc(C(=O)NN)cs2)n1	·	?	·	-14%[10 µM]	-6%	2.2µM*
O=C1CC(=O)N(CCNc2ncc(C(F)(F)F)cc2Cl)C(=O)N1	0	0%	-18%	24%	-11%[38.3 µM]	7%
COc1cccc(-c2nc(S(=O)(=O)c3ccc(C)cc3)c(N3CCCCC3)o2)c1	1	·	·	·	·	·
N#Cc1c(/N=C/c2ccco2)sc2c1CCCCC2	-3	-27%	-28%	-14%	-3%[38.3 µM]	14µM*
S=c1nc(SCc2ccccc2)[nH]c2ccccc12	·	-16%	·	-9%	14µM*	-4%
S=C1NC(C23CC4CC(CC(C4)C2)C3)=CC(c2ccc3c(c2)OCO3)N1 (stereo not drawn)	·	-2%	·	10%	6%	2.5µM*
COc1cc([N+](=O)[O-])ccc1NC(=O)C[n+]1cccc(C)c1	?	17%	-13%	22%[10 µM]	36%[38.3 µM]	?
SMILES	IMPase cell inh	HttQ103 aggreg	HPGD block	HTT ATP protect	IMPase Li cell	ALDH1A1 block
O=C(NNC(=S)NCc1ccccc1)c1ccc(Br)o1	·	-3%	·	30%[10 µM]	3%	0%
CCC(C)NC(=O)CO/N=C/c1ccc(C(=O)OC)cc1 (stereo not drawn)	-3	9%	-21%	7%	23%[38.3 µM]	4%
O=C(Oc1ccc(-c2ccccc2)cc1)N1CCCCC1	19	-32%	-28%	-10%[0.074 µM]	-7%[38.3 µM]	0%
Nc1cc([N+](=O)[O-])ccc1O	?	-6%	-16%	-11%[1.9 µM]	13%	-13%
COc1cc(C(=O)Oc2ccc3c(OC)c4ccoc4nc3c2OC)cc(OC)c1OC	·	·	-9%	-48%	27%	4%
Cc1c(C(=O)N2CCCC(C)C2)sc2ncnc(N3CCCCC3C)c12 (stereo not drawn)	·	-7%	·	-17%	-9%	13µM*
COc1ccc2[nH]cc(C(O)CN3CCN(c4ccccc4)CC3)c2c1 (stereo not drawn)	8	?	·	-41%[0.074 µM]	·	-5%
COc1cc([N+](=O)[O-])cc2sc(NC(=O)C3CC3)nc12	·	2%	·	-18%	22µM*	-1%
Cc1ccccc1NC(=O)CN1C(=O)S/C(=C\c2cccn2-c2cccc(C(=O)O)c2)C1=O	12	13%	28µM*	0%	-4%[38.3 µM]	?
N#Cc1nc(-c2cccc3ccccc23)oc1NCCN1CCCCC1	-30	1%	?	-41%	11µM*	?
COC(=O)c1ccc(NC(=O)CN2CCN(c3ccc(Cl)cc3)CC2)cc1	-3	-4%	-28%	11%[10 µM]	26%	22µM*
COc1ccc(S(=O)(=O)Nc2cccc(SC)c2)cc1OC	7	0.71µM*	5%	5%[10 µM]	-1%	0%
c1ccc2sc(SCN(C3CCCCC3)C3CCCCC3)nc2c1	·	·	-12%	1%[10 µM]	7%	-19%[13.5 µM]
N.N.O=C(O)C1(C(=O)O)CCC1.[Pt]	10	·	?	-54%	12%	?
Cc1ccc2cc(C(c3nnnn3C3CCCC3)N3CCN(c4ccccc4)CC3)c(=O)[nH]c2c1 (stereo not drawn)	9	-10%	-9%	-32%[10 µM]	-5%[38.3 µM]	8.9µM*
CCOC(=O)CN1C(=O)S/C(=C/c2ccc(N3CCCCC3)o2)C1=O	1	11%	-8%	-17%	-3%[38.3 µM]	25µM*
COc1cccc(NC(=O)/C(C#N)=C/c2c(C)n(Cc3ccc(Cl)cc3)c3ccccc23)c1	-8	·	·	·	·	·
C=CCCCCCCCCC(=O)O	·	-18%	-9%	?	4%	2%
O=C(O)CCC/C=C\C[C@H]1[C@@H](/C=C\[C@@H](O)C2Cc3ccccc3C2)[C@H](F)C[C@H]1O	·	·	·	15%[1.9 µM]	·	·
CCc1ccc(CN2CCC(CO)(CC3CCCCO3)CC2)o1 (stereo not drawn)	·	3%[9.22 µM]	·	2%[10 µM]	8%	8.9µM*
Cc1ccc(C2CC(=O)n3nc(-c4cccc(C)c4)nc3S2)cc1 (stereo not drawn)	-8	·	·	·	·	·
CCC1CCCCN1CC(=O)c1c(C)[nH]c2ccccc12 (stereo not drawn)	23	4%	-12%	15%	2%[38.3 µM]	-15%
CC(C)(C)NCc1cc2ccccc2[nH]c1=O	-7	4%[9.22 µM]	?	-21%	31%[38.3 µM]	20µM*

Screening data: PubChem BioAssay, National Center for Advancing Translational Sciences (NCATS)
